Source: PubChem BioAssay AID488969 (Vanderbilt High Throughput Screening Facility, 2010)
In all, about 110,000 compounds were measured (“z-score”: median about -0.1, highest 2% from about 2 on). For the sample, the highest values were picked, then their nearest neighbours and some compounds at random. The source made the active and inactive calls.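 Rule for the calls: active = z-score in the third read window above 3 or below -3; inactive = the rest.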

Biological target: Metabotropic glutamate receptor 8 (Rattus norvegicus) (UniProt P70579)
Test: mGluR8 Gi/Go-coupled signaling modulation – cell-based, rat, thallium flux, HTS, primary screen (AID 488969)
Details: HEK293 rat mGluR8, GIRK (G protein-gated inwardly rectifying potassium channel) thallium flux, FluoZin2; at 10 µM; stronger effect = higher value; submaximal glutamate (EC20) added with thallium

Metabotropic glutamate receptor 8 (Rattus norvegicus), sequence (P70579 whole entry, looked up): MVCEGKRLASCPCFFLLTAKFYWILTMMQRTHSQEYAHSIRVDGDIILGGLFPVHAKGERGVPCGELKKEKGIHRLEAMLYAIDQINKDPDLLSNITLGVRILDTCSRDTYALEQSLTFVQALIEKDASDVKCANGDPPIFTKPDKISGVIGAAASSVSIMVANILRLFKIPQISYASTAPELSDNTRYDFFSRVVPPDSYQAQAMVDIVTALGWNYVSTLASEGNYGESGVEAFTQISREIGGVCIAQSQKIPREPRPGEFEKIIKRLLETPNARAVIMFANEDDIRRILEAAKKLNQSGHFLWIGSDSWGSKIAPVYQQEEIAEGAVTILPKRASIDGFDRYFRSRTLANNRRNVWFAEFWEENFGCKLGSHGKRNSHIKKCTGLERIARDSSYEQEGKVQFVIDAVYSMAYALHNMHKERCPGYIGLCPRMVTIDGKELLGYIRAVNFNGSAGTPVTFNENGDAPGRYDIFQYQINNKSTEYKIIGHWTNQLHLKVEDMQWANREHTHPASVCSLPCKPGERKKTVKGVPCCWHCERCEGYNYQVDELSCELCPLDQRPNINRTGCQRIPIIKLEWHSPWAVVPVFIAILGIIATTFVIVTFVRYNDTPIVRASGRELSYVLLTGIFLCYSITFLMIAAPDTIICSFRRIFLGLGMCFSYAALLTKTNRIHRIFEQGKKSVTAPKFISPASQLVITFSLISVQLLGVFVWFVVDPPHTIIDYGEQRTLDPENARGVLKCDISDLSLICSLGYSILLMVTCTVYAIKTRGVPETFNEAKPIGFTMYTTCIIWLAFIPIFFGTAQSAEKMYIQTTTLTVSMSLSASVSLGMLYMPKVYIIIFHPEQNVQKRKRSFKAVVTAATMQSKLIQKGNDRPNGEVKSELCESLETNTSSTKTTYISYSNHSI

| Structure (SMILES) | z-score |
| --- | --- |
| O=C(N/N=C\CCc1ccccc1)c1ccco1 | 0.322 |
| Cc1nc(NC2=NCN(CC3CCCO3)CN2)nc2ccccc12 (configuration not stated) | 0.234 |
| O=C(CCC(=O)c1ccc(F)cc1)Nc1ccccc1Cl | 0.266 |
| C=C1C2(C(=O)Nc3ccc(SC(F)F)cc3)CCC(C2)C1(C)C (configuration not stated) | 0.546 |
| C=C(C)C1CC=C(C)/C(=N/NC(=O)COc2ccccc2Cl)C1 (configuration not stated) | 12.4 (active) |
| N/C(=N\OC(=O)c1ccc(Cl)c(Cl)c1)c1cccnc1 | -0.145 |
| CC(=O)c1cc2c(cc1NC(=O)c1cc3nc(C(C)C)cc(C(F)(F)F)n3n1)OCO2 | -0.248 |
| COc1ccc(CC(=O)NCc2ccc3c(c2)OCO3)cc1 | -0.347 |
| O=C(NCC1CCCO1)C1CC1(c1ccccc1)c1ccccc1 (configuration not stated) | 1.76 |
| CC(C)C(=O)NC(C)C(c1cccs1)N1CCN(C)CC1 (configuration not stated) | 0.199 |
| COc1ccc(C(=O)NCc2ccccc2)cc1Br | -0.234 |
| CCCN(CC1CC1)C(=S)Nc1ccc(Oc2ccccc2)cc1 | 3.7 (active) |
| COC(=O)c1c(NC(=O)c2ccco2)sc2c1CCC2 | -0.464 |
| Cc1csc(NC(=O)C2CCCN(S(=O)(=O)c3cnc[nH]3)C2)n1 (configuration not stated) | 0.36 |
| NC(=O)Nc1cccc2ccccc12 | 4.53 (active) |
| O=C(CNC(=S)NC(=O)c1cccs1)c1ccccc1 | 6.19 (active) |
| CC(=O)Nc1ccc(NC(=O)CSc2ccc(C)cc2)cc1 | 0.00682 |
| CC(C)CCNC(=O)CO/N=C/c1ccccc1OC(F)F | -0.572 |
| CCN(CC)CCN1C(=O)c2oc3ccccc3c(=O)c2C1c1ccc(C)cc1 (configuration not stated) | 8.12 (active) |
| Cc1ccc(C)c(OCC(=O)Nc2nc3ccc([N+](=O)[O-])cc3s2)c1C | 2.46 |
| Cc1cc(C)c2cccc(NC(=S)NC(=O)c3ccccc3)c2n1 | 0.2 |
| S=c1[nH]nc(C2CC2c2ccc(Cl)cc2)n1-c1ccc(Cl)cc1 (configuration not stated) | 0.549 |
| CCNC(=O)COc1ccc(Br)cc1Cl | 0.307 |

| Structure (SMILES) | z-score |
| --- | --- |
| COc1ccc(C(=O)NC(=S)NNC(=O)CCc2ccccc2)cc1 | 3.38 (active) |
| O=C(Nc1nc2ccc(Cl)cc2s1)c1ccco1 | -0.371 |
| Cc1ccc(Cn2ncc3c(NCCCN4CCOCC4)ncnc32)cc1 | -0.227 |
| Cc1cccc(/C=C/C(=O)c2cc(Br)ccc(=O)c2O)c1 | 2.75 |
| O=C(NCc1cn(-c2ccccc2)nc1-c1ccccc1)c1ccc([N+](=O)[O-])cc1 | -0.0499 |
| Cc1cc2[nH]c(=O)c3ccccc3n2n1 | 4.8 (active) |
| COc1ccc(/C=c2\s/c(=C/C(=O)c3ccc(C)cc3)[nH]c2=O)cc1OC | 0.46 |
| COc1cccc(C(=O)Cn2c(=O)n(CC3CCCO3)c(=O)c3ccccc32)c1 (configuration not stated) | -0.719 |
| O=C(/C=C/c1ccccc1)/C=C/c1ccccc1 | -0.389 |
| CN(C)c1nc(N)nc(CSc2n[nH]c(-c3ccccc3)n2)n1 | -0.00289 |
| O=C(Oc1cccc([N+](=O)[O-])c1)c1cc(-c2ccccc2)nc2ccccc12 | 0.17 |
| Cn1cccc1C1Nc2ccccc2NC2=C1C(=O)CC(C)(C)C2 (configuration not stated) | -0.491 |
| COCCn1c(SCC(=O)c2ccc3c(c2)OCCO3)nnc1-c1ccoc1C | -0.231 |
| CCN(CC)CCCNC(=O)c1cc(-c2ccc(Cl)cc2)on1 | 1.7 |
| COC(=O)CSC1=C(C#N)C(c2sccc2C)CC(=O)N1 (configuration not stated) | 0.174 |
| CCN(C(=O)CN1CCN(c2ccccc2O)CC1)c1c(N)n(Cc2ccccc2)c(=O)[nH]c1=O | 14.3 (active) |
| CCn1c(=NC(=O)c2ccc(N3C(=O)CCC3=O)cc2)sc2c(OC)ccc(OC)c21 | -0.536 |
| O=C(NC(=S)Nn1cnc2c(cnn2-c2ccccc2)c1=O)c1ccc(Cl)cc1 | 0.0584 |
| NC(=S)N=Nc1c(O)[nH]c2ccc(F)cc12 | 1.48 |
| Cc1nn(C(C)C(=O)N2CCCCC2)c(=O)c2c1sc1ccccc12 (configuration not stated) | -0.115 |
| Cc1cccc(-n2c(SCc3cc(=O)n4ccsc4n3)nc3ccccc3c2=O)c1 | -0.276 |
| O=C(NC(=S)Nc1nc2c(s1)CSc1ccccc1-2)c1ccccc1 | 0.384 |
| O=C(Nc1cccc(O)c1)c1cc2nc(-c3ccccc3)cc(-c3ccccc3)n2n1 | -0.00871 |

| Structure (SMILES) | z-score |
| --- | --- |
| COc1cccc(C(=O)NCc2cn3ccsc3n2)c1 | 15.2 (active) |
| CN(Cc1ccccc1)c1nc2c(c(=O)[nH]c(=O)n2C)n1CCSc1ncccn1 | 0.672 |
| CCCCN=Cc1sc2ccc(OCC)cc2c1O | -0.188 |
| Cc1cc(C(F)(F)F)nn1Cc1n[nH]c(=S)n1-c1cccc(Cl)c1 | -0.0907 |
| CSc1nc(Sc2ccccc2)c2ccccc2n1 | 4.56 (active) |
| Cc1cccc(NC(=S)NNC(=O)c2csc(C(C)C)c2)c1 | 8.28 (active) |
| COC(=O)C1=C(C)NC(=O)/C1=C\c1cccs1 | -0.512 |
| CSCSC1=C(C#N)C(c2ccc(Cl)cc2)C(C(C)=O)=C(C)N1 (configuration not stated) | 3.87 (active) |
| CCOC(=O)c1cnc(-c2ccccc2)nc1Oc1ccc(C)cc1 | 2.4 |
| C/C(=N\NC(=S)NCCc1ccccc1)c1ccc(C)cc1 | 1.67 |
| COC(=O)c1cc(-c2cccc(OC)c2)on1 | -1.1 |
| CCCC(=O)Nc1cc(C)c(NC(=O)C23CC4CC(CC(C4)C2)C3)cn1 | 0.0448 |
| CC(C)CCN1C(=O)CCC1(C)C(=O)NC1CCCCCCC1 (configuration not stated) | -0.383 |
| COc1ccc(NC(=O)C2CCN(C(=O)c3ccccc3)CC2)c(OC)c1 | -1.36 |
| COc1ccc(CCn2c(N)c(S(=O)(=O)c3cccs3)c3nc4ccccc4nc32)cc1OC | -0.349 |
| COC(=O)c1cccc(CSc2nnc(C)s2)c1 | -0.565 |
| CCCCCCCCCCn1c2c(c(=N)c3c1CCC3)CCC2 | 0.554 |
| CN=Cc1nc(-c2ccccc2)oc1O | 1.62 |
| Cc1ccc(N(C(=O)CS(=O)CC(=O)Nc2ccc(F)cc2)C(C(=O)NC2CCCCC2)c2ccco2)cc1 (configuration not stated) | -0.219 |
| O=C(N/N=C/c1ccc(Cl)cc1Cl)Nc1ccccc1 | -0.276 |
| O=C(NC(=S)NC1CCCCCCCCCCC1)c1cccnc1 | -0.0629 |
| COc1cc(/C=N/NC(=O)CCn2nnc3ccccc32)ccc1O | -0.659 |
| Cc1cccc2cc(CN(Cc3ccc(F)cc3)C(=O)C(F)(F)F)c3nnnn3c12 | -0.681 |

| Structure (SMILES) | z-score |
| --- | --- |
| CCOC(=O)CN1C(=O)C(C)(C)Oc2ccc(C(=O)Nc3ccccc3)cc21 | -0.637 |
| CN1CCN(C2=CC(=O)OC23CCCCC3)CC1 | 0.371 |
| O=C(Nc1ccccc1Sc1ccccc1)C1CCCO1 (configuration not stated) | -0.775 |
| Cc1ccc(/C=N/n2c(-c3cccnc3)n[nH]c2=S)s1 | -0.311 |
| O=C(c1cccs1)N1N=C(c2ccccc2)CC1c1ccccc1 (configuration not stated) | -0.101 |
| COC(=O)c1ccc(NC(=O)C(=O)N2CCN(C(=S)NCCc3ccccc3)CC2)cc1 | -0.154 |
| O=C(N1CCN(c2ccccc2)CC1)C12CC3CC(CC(C3)C1)C2 | -0.202 |
| O=C(CCC(=O)N1CCc2ccccc21)N1CCc2ccccc21 | -0.329 |
| CCc1ccc(C2C(C#N)=C(N)C(C#N)(C#N)C3=CCC(C(C)(C)C)CC32)cc1 (configuration not stated) | -0.0406 |
| COC(=O)C(NC(=O)COc1ccccc1)(Nc1nc2c(s1)CCCC2)C(F)(F)F (configuration not stated) | 2.96 |
| CN(C)c1ccnc(NCc2ccccc2)c1C#N | -0.278 |
| O=C(Nc1ccc2c(c1)OCO2)c1cc2nc(C3CC3)cc(C(F)(F)F)n2n1 | -0.167 |
| CC(C)COC(=O)c1cccc2c1-c1ccccc1/C2=N\O | -0.108 |
| COc1cccc(OCC(=O)NNC(=O)c2ccc(-c3ccccc3)cc2)c1 | 0.902 |
| CC(=O)N1CCN(c2ccc(NCc3ccc(C(C)C)cc3)cc2)CC1 | 2.03 |
| CCOC(=O)c1c(-c2ccc(Cl)cc2)c(C#N)c(=O)n(N)c1N | -0.497 |
| Cn1c(C(C(=O)NCC2CCCO2)N(C(=O)Cn2nnc3ccccc32)C2CCCCC2)nc2ccccc21 (configuration not stated) | -0.0111 |
| CCOC(=O)c1sc(C)c(C(=O)NC2CCCCC2)c1N | 3.33 (active) |
| c1ccc(-c2ccccc2-c2nc(-c3ccncc3)no2)cc1 | -0.475 |
| Cc1ccc(-c2nnc3c4ccccc4c(C)nn23)cc1S(=O)(=O)N1CCN(C)CC1 | -0.999 |
| Cc1c(NC(=O)c2cc3nc(-c4ccc(Br)cc4)cc(C(F)(F)F)n3n2)c(=O)n(-c2ccccc2)n1C | -0.51 |
| Cc1ccc(Cl)c2c1NC(=O)C2(O)CC(=O)c1ccc(F)cc1 (configuration not stated) | -0.203 |
| O=C(O)CCC(=O)NC1CCCCC1 | -0.0259 |

| Structure (SMILES) | z-score |
| --- | --- |
| O=C(NC(=S)NCc1ccccc1)c1ccccc1F | 1.93 |
| CCc1cc(C(=O)NNC(=S)Nc2cc(C)ccc2C)cs1 | 6.35 (active) |
| COC(=O)Nc1nnc(Cc2ccc(OC)cc2)s1 | -0.342 |
| COc1ccc(NC(=O)CSc2nc3ccccc3c(=O)n2Cc2cccs2)c(OC)c1 | 0.00897 |
| C=CCNC(=S)Nc1sc2c(c1C(=O)OCC)CC(C(C)C)OC2 (configuration not stated) | 8.63 (active) |
| FC(F)(F)c1cccc(NC(=S)NCc2ccccn2)c1 | 0.164 |
| O=C1CCCC(=O)C1=C1SCCCS1 | -0.18 |
| C/C(=N\NC(=O)c1c(Cl)c(C)nn1C)c1ccc(NC(=O)COc2ccc(Cl)cc2C)cc1 | 0.132 |
| O=C(NNC(=O)c1sccc1-n1cccc1)c1ccc(Cl)cc1 | 3.06 (active) |
| CCn1c(-c2ccccc2)c[nH]c1=S | 0.254 |
| COc1ccc(CSCC(=O)N/N=C/c2ccccc2OCc2ccccc2)cc1 | 1.27 |
| CCNc1nc(NCC)nc(C(=O)Nc2ccccc2)n1 | -0.0479 |
| Cn1c(SCc2ccc(Br)cc2)nnc1-c1ccncc1 | -0.143 |
| Cc1cccc(C)c1-n1c(SCC(=O)N2CC(=O)Nc3ccccc32)nc2ccccc2c1=O | -0.109 |
| CCC(C)N=C1SCC(C)(/C=N/O)S1 (configuration not stated) | -0.0708 |
| CCC(C)c1ccc(NC(=S)Nc2ccc(OC)cc2C)cc1 (configuration not stated) | 0.0172 |
| CC1(C)C2CC=C(/C=N/NC(=O)c3ccc(Cl)cc3)C1C2 (configuration not stated) | 0.355 |
| COc1ccccc1N1CCN(Cc2cc(Br)c(O)c3ncccc23)CC1 | 3.32 (active) |
| CCOC(=O)CSc1nnc(NC(=O)c2cccc([N+](=O)[O-])c2C)s1 | 0.774 |
| Cc1ccc(-n2c(SCC(N)=O)nc3c(c2=O)C2(CCCC2)Cc2ccccc2-3)cc1 | -0.348 |
